Experimental findings from the supplement of paper PMC8975748 are described below.

Where a name gives a salt, the structure may show the parent alone.

This experiment has as its system Saccharomyces cerevisiae BY4741 SeMeCo community. Description: z-score of subpopulation abundance vs DMSO median, subpopulation auxotrophic for HL; higher = larger share of this subpopulation than in DMSO controls. The conditions noted are these: 10 µM; 24 h; SM minimal medium; subpopulation (auxotrophy): HL. As for the experimental part: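 Fluorescent four-plasmid SeMeCo (self-establishing metabolically cooperating S. cerevisiae BY4741 community; plasmids pH-mRuby2, pL-mWasabi, pU-eCFP, pM-TagRFP657) was grown 24 h in minimal SM medium with each Selleck FDA-approved drug at 10 µM in 384-well plates. Cells were fixed and imaged by high-content confocal microscopy. For each auxotrophic subpopulation (and the prototroph), a z-score gives the deviation from the DMSO vehicle-control population median.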
Regarding `CN1CCC(=C2c3ccccc3C=Cc3ccccc32)CC1` [Cyproheptadine hydrochloride], the “z-score of subpopulation abundance” value is -0.02.

In the case of `CC1(C)S[C@@H]2[C@H](NC(=O)COc3ccccc3)C(=O)N2[C@H]1C(=O)O` [Penicillin V potassium salt], the “z-score of subpopulation abundance” value is -0.72. As for `CO/N=C(\C(=O)N[C@@H]1C(=O)N2C(C(=O)O)=C(CSC(=O)c3ccco3)CS[C@H]12)c1csc(N)n1` [Ceftiofur HCl], the “z-score of subpopulation abundance” value was -0.8. Next, `CC(C)Cc1ccc(C(C)C(=O)O)cc1` (stereo not given) [Ibuprofen Lysine]: -0.13. In the case of `CN1CCOC(c2ccccc2)c2ccccc2C1` (stereo not given) [Nefopam HCl], the “z-score of subpopulation abundance” value was -0.63. Regarding `COc1ccc2[nH]c([S+]([O-])Cc3ncc(C)c(OC)c3C)nc2c1` (stereo not given) [Omeprazole], the “z-score of subpopulation abundance” value amounted to 2.48. As to `CN1[C@@H]2CC[C@H]1C[C@@H](OC(c1ccccc1)c1ccccc1)C2` [Benztropine mesylate], the “z-score of subpopulation abundance” value came to 0.19.

In the case of `COC(=O)C1=C(C#N)NC(C)=C(C(=O)OC(C)C)C1c1cccc([N+](=O)[O-])c1` (stereo not given) [Nilvadipine], the “z-score of subpopulation abundance” value is -0.05. As for `CC(C)[N+](C)(CCOC(=O)C1c2ccccc2Oc2ccccc21)C(C)C` [Propantheline bromide], the “z-score of subpopulation abundance” value is -0.65. Turning to `O=C1CN2Cc3c(ccc(Cl)c3Cl)N=C2N1` [Anagrelide HCl], the “z-score of subpopulation abundance” value was found to be 0.5. For `CC(=O)OCC(COC(C)=O)OC(C)=O` [Triacetin] the value was -0.02; for `COc1cc(/C=C/C(=O)N2CCN(CC(=O)N3CCCC3)CC2)cc(OC)c1OC` [Cinepazide maleate], -0.2.

For the compound `CC1(C)CC[C@]2(C(=O)O)CC[C@]3(C)C(=CC[C@@H]4[C@@]5(C)CC[C@H](O)C(C)(C)[C@@H]5CC[C@]43C)[C@@H]2C1` [Oleanolic Acid], the “z-score of subpopulation abundance” value was 0.59. For the compound `C[N+]1(C)[C@@H]2C[C@@H](OC(=O)C(O)(c3cccs3)c3cccs3)C[C@H]1[C@@H]1O[C@@H]12` [Tiotropium Bromide hydrate], the “z-score of subpopulation abundance” value is -0.52. In the case of `CCC[C@@H]1C[C@@H](C(=O)N[C@@H]([C@H]2O[C@H](SC)[C@H](O)[C@@H](O)[C@H]2O)[C@@H](C)O)N(C)C1` [Lincomycin HCl], the “z-score of subpopulation abundance” value is -0.34. In the case of `CN(Cc1ccc(C(C)(C)C)cc1)Cc1cccc2ccccc12` [Butenafine HCl], the “z-score of subpopulation abundance” value is -0.63. Turning to `CCN(CC)CCNC(=O)c1cc(Cl)c(N)cc1OC` [Metoclopramide HCl], the “z-score of subpopulation abundance” value is 0.1. For `Cc1onc(-c2ccccc2)c1-c1ccc(S(N)(=O)=O)cc1` [Valdecoxib] the value was -0.64. Turning to `CN1C2CCC1CC(OC(=O)C(O)c1ccccc1)C2` (stereo not given) [Homatropine Bromide], the “z-score of subpopulation abundance” value was -0.63. Regarding `O=C(O)C1=C(CSc2nnnn2CS(=O)(=O)O)CS[C@@H]2[C@H](NC(=O)[C@H](O)c3ccccc3)C(=O)N12` [Cefonicid sodium], the “z-score of subpopulation abundance” value is 0.41. On to `Cc1nc(C)c(Cl)c(O)c1Cl` [Clopidol], for which the “z-score of subpopulation abundance” value came out at 0.28.

Consider `N[C@@H]1CN(c2c(F)cc3c(=O)c(C(=O)O)cn([C@@H]4C[C@@H]4F)c3c2Cl)CC12CC2` [Sitafloxacin Hydrate], for which the “z-score of subpopulation abundance” value amounted to 0.18. For `CCCc1nn(C)c2c(=O)[nH]c(-c3cc(S(=O)(=O)N4CCN(C)CC4)ccc3OCC)nc12` [Sildenafil Citrate] the value was -0.89. Consider `Nc1ccc(S(=O)(=O)NC(=O)c2ccccc2)cc1` [Sulfabenzamide], for which the “z-score of subpopulation abundance” value is -0.91. Regarding `O=C(O)c1cc(/N=N/c2ccc(O)c(C(=O)O)c2)ccc1O` [Olsalazine Sodium], the “z-score of subpopulation abundance” value was -0.76.

Take `COc1ccc2cc(C(=O)O)ccc2c1` [6-Methoxy-2-naphthoic acid]: the “z-score of subpopulation abundance” value was found to be 0.89.

As for `OC[C@H]1O[C@H](OCC2O[C@@H](O)[C@H](O)[C@@H](O)[C@@H]2O)[C@H](O)[C@@H](O)[C@H]1O` (stereo not given in full) [Melibiose], the “z-score of subpopulation abundance” value worked out at 0.32. In the case of `c1ccc(C2CN3CCSC3=N2)cc1` (stereo not given) [Tetramisole HCl], the “z-score of subpopulation abundance” value came to 0.08. Consider `CO/N=C(\C(=O)N[C@@H]1C(=O)N2C(C(=O)O)=CCS[C@H]12)c1csc(N)n1` [Ceftizoxime], for which the “z-score of subpopulation abundance” value is -0.85.

As to `Cc1nc(=O)c2cc(CN(C)c3ccc(C(=O)N[C@@H](CCC(=O)O)C(=O)O)s3)ccc2[nH]1` [Raltitrexed], the “z-score of subpopulation abundance” value is -0.37. As for `NC(=O)c1ncn([C@@H]2O[C@H](CO)[C@@H](O)[C@H]2O)n1` [Ribavirin], the “z-score of subpopulation abundance” value is -0.89. Next, `Cc1ccc(-c2ncc(Cl)cc2-c2ccc(S(C)(=O)=O)cc2)cn1` [Etoricoxib]: -0.03; `CCOC(=O)C1=C[C@@H](OC(CC)CC)[C@H](NC(C)=O)[C@@H](N)C1` [Oseltamivir Phosphate]: 0.28; `O=c1ccc2cc(O)c(O)cc2o1` [Esculetin]: 2.44. Turning to `Cc1ccc(-c2cc(C(F)(F)F)nn2-c2ccc(S(N)(=O)=O)cc2)cc1` [Celecoxib], the “z-score of subpopulation abundance” value is -0.61. For `CCCCc1oc2ccccc2c1C(=O)c1cc(I)c(OCCN(CC)CC)c(I)c1` [Amiodarone HCl], the “z-score of subpopulation abundance” value amounted to 3.55.

Turning to `O=C1NCC2(CCN(CCc3ccccc3)CC2)O1` [Fenspiride HCl], the “z-score of subpopulation abundance” value worked out at 0.27. For the compound `C[C@@H](O)[C@H]1C(=O)N2C(C(=O)O)=C(S[C@@H]3CN[C@H](C(=O)N(C)C)C3)[C@H](C)[C@H]12` [Meropenem Trihydrate], the “z-score of subpopulation abundance” value was 0.55. Next, `CCOC(=O)C1=C(COCCN)NC(C)=C(C(=O)OC)C1c1ccccc1Cl` (stereo not given) [Amlodipine]: 5.86. `N#Cc1ccc2[nH]cc(CCCCN3CCN(c4ccc5oc(C(N)=O)cc5c4)CC3)c2c1` [Vilazodone HCl]: the “z-score of subpopulation abundance” value is 0.87.
